Hits are enriched below; roughly 1.1% of the tested compounds scored in any of these assays.
OPRM1-OPRD1 ag = OPRM1-OPRD1 heterodimerization agonism | P35372+P41143 | cells, luminescence | activation, % at 9.3 µM | 340,000 compounds, 0.3% hits | AID 504326; in the data active = activation above about 18%
MOR-DOR inv ag-1 = inverse agonists of human mu-delta opioid receptor heterodimerization. P35372+P41143. cell-based MOR-DOR heterodimer luminescence, inverse agonism. inhibition, % at 9.3 µM. 340,000 compounds, 0.21% hits; in the data active = inhibition above about 22%, passing the limit was not always enough
HTR5A inv ctr = inverse agonist of human HTR5A in OPRM1-OPRD1 counter-screen; AID 504634; HTR5A cell line, luminescence, inverse agonism; P47898; 340,000 compounds, 0.083% hits; inhibition, % at 9.3 µM; in the data active = inhibition mostly above about 23%, no sharp cut-off; inactive = mostly below about 18%
Target sequence (P47898 whole entry, looked up): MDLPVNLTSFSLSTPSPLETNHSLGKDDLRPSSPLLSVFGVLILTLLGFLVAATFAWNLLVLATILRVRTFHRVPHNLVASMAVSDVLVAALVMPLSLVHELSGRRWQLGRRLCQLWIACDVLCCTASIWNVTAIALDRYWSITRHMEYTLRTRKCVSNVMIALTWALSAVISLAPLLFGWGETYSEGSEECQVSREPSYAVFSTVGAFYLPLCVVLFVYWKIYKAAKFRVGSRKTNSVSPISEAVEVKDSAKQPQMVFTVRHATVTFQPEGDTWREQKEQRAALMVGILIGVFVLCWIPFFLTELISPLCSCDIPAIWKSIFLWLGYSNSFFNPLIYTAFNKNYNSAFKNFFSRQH
HTR5A ag ctr = HTR5A agonism, opioid heterodimer counter-screen; 340,000 compounds, 0.61% hits; P47898; activation, % at 9.3 µM; HTR5A agonist assay, luminescence, cell-based; in the data active = activation mostly above about 9.5%, no sharp cut-off; inactive = mostly below about 7.6%
MOR-DOR inv ag-2 = opioid heterodimer inverse agonism, HTR5A counter-screen; shares compounds with HTR5A inv ctr; U2OS counter-screen cells, complementation luminescence; inhibition, % at 9.3 µM; 190 tested, under 10 active; AID 504912
HTR5A inv confrm = HTR5A (human) inverse agonism, confirmation; shares compounds with HTR5A inv ctr; HTR5A-expressing cells, luminescence; inhibition, % at 9.3 µM; 190 tested, under 10 active; AID 504916
A number is an active result. Unless noted, no rule for the calls is given here.

For COC(=O)c1ccccc1-c1c2ccc(=N)cc-2oc2cc(N)ccc12 the results were OPRM1-OPRD1 ag inactive, MOR-DOR inv ag-1 inactive, HTR5A inv ctr 34.8, HTR5A ag ctr inactive, MOR-DOR inv ag-2 inactive and HTR5A inv confrm inactive.
`CC1CCN(Cc2c(C(=O)N/N=C/c3cc(Cl)ccc3O)nnn2-c2nonc2N)CC1` gave OPRM1-OPRD1 ag inactive, MOR-DOR inv ag-1 inactive, HTR5A inv ctr inactive and HTR5A ag ctr inactive.
Cc1ccc(NS(=O)(=O)c2cccc(C(=O)NC3CCN(Cc4ccccc4)CC3)c2)cc1 was read as OPRM1-OPRD1 ag inactive, MOR-DOR inv ag-1 inactive, HTR5A inv ctr inactive and HTR5A ag ctr inactive.
CNc1c(C(=O)O)ccc2c1C(=O)c1ccccc1C2=O was read as OPRM1-OPRD1 ag inactive, MOR-DOR inv ag-1 inactive, HTR5A inv ctr 36.2, HTR5A ag ctr inactive, MOR-DOR inv ag-2 inactive and HTR5A inv confrm inactive.
Screening Cc1cc(C)n2nc(C(=O)OCC(=O)Nc3ccc(C)c(S(=O)(=O)N4CCOCC4)c3)nc2n1 returned OPRM1-OPRD1 ag inactive, MOR-DOR inv ag-1 inactive, HTR5A inv ctr 28, HTR5A ag ctr inactive, MOR-DOR inv ag-2 inactive and HTR5A inv confrm inactive.
For Cc1cc(Cl)ccc1NC(=S)N1CCN(Cc2ccc3c(c2)OCO3)CC1 the results were OPRM1-OPRD1 ag inactive, MOR-DOR inv ag-1 inactive, HTR5A inv ctr inactive and HTR5A ag ctr inactive.
COc1cc(C(=O)Nc2ccc3nc(N4CCOCC4)sc3c2)cc(OC)c1OC was read as OPRM1-OPRD1 ag inactive, MOR-DOR inv ag-1 inactive, HTR5A inv ctr inactive and HTR5A ag ctr inactive.
`CC(=O)NNC(=S)NC(=O)C(c1ccccc1)c1ccccc1` gave OPRM1-OPRD1 ag inactive, MOR-DOR inv ag-1 inactive, HTR5A inv ctr inactive and HTR5A ag ctr inactive.
`Cn1cnc(S(=O)(=O)N2CCN(c3cccc(Cl)c3)CC2)c1` gave OPRM1-OPRD1 ag inactive, MOR-DOR inv ag-1 inactive, HTR5A inv ctr 38, HTR5A ag ctr inactive, MOR-DOR inv ag-2 inactive and HTR5A inv confrm inactive.
NC(=NCc1ccccc1)C(N=Nc1ccccc1)C(=O)NCc1ccccc1 (stereo not drawn) was read as OPRM1-OPRD1 ag inactive, MOR-DOR inv ag-1 inactive, HTR5A inv ctr 30, HTR5A ag ctr inactive, MOR-DOR inv ag-2 inactive and HTR5A inv confrm inactive.
O=C1/C(=C\c2ccc(O)c(O)c2)N=C2CCCCCN12 was read as OPRM1-OPRD1 ag inactive, MOR-DOR inv ag-1 inactive, HTR5A inv ctr 27.2, HTR5A ag ctr inactive, MOR-DOR inv ag-2 inactive and HTR5A inv confrm inactive.
For CCN(CC)S(=O)(=O)c1cccc(C(=O)N/N=C(\C)c2cccs2)c1 the results were OPRM1-OPRD1 ag inactive, MOR-DOR inv ag-1 inactive, HTR5A inv ctr inactive and HTR5A ag ctr inactive.
Screening COc1ccc(C(=O)Nc2cc(OC)ccc2OC)cc1 returned OPRM1-OPRD1 ag inactive, MOR-DOR inv ag-1 inactive, HTR5A inv ctr inactive and HTR5A ag ctr inactive.
For O=C(COC(=O)Cc1ccc(F)cc1)NCc1ccco1 the results were OPRM1-OPRD1 ag inactive, MOR-DOR inv ag-1 inactive, HTR5A inv ctr 33.9, HTR5A ag ctr inactive, MOR-DOR inv ag-2 inactive and HTR5A inv confrm inactive.
Screening CCC(=O)N1CCN(c2ccc(Cl)cc2NC(=O)c2ccc(N3CCCC3)c([N+](=O)[O-])c2)CC1 returned OPRM1-OPRD1 ag inactive, MOR-DOR inv ag-1 inactive, HTR5A inv ctr inactive and HTR5A ag ctr inactive.
For Cc1ccc(CCNC(=O)C2CCN(S(=O)(=O)c3cccc4nsnc34)CC2)cc1 the results were OPRM1-OPRD1 ag inactive, MOR-DOR inv ag-1 inactive, HTR5A inv ctr 47, HTR5A ag ctr inactive, MOR-DOR inv ag-2 inactive and HTR5A inv confrm inactive.
`O=C(NCCc1nc(-c2ccccc2Cl)no1)c1ccccc1` gave OPRM1-OPRD1 ag inactive, MOR-DOR inv ag-1 inactive, HTR5A inv ctr inactive and HTR5A ag ctr inactive.
For C/C(=N\Nc1cc(-c2ccccc2)nc(-c2ccccc2)n1)c1ccc(O)c(C)c1 the results were OPRM1-OPRD1 ag inactive, MOR-DOR inv ag-1 inactive, HTR5A inv ctr 49, HTR5A ag ctr inactive, MOR-DOR inv ag-2 inactive and HTR5A inv confrm inactive.
`O=C1N[C@@H](Cc2ccccc2)COC(=O)[C@H](Cc2ccc(F)cc2)CC/C=C/C[C@@H]1CC(=O)N(CCO)Cc1ccccc1` gave OPRM1-OPRD1 ag inactive, MOR-DOR inv ag-1 inactive, HTR5A inv ctr 37, HTR5A ag ctr inactive, MOR-DOR inv ag-2 inactive and HTR5A inv confrm inactive.
COc1ccc(CN2C(=O)C(Cc3ccccc3)Nc3ncnc(N4CCN(c5ccccc5)CC4)c32)cc1 (stereo not drawn) was read as OPRM1-OPRD1 ag inactive, MOR-DOR inv ag-1 inactive, HTR5A inv ctr 43.7, HTR5A ag ctr inactive, MOR-DOR inv ag-2 inactive and HTR5A inv confrm 55.3.
Screening CC(=O)N1C2CCCCC2S[C@H]2CCCCC21 (stereo partly drawn) returned OPRM1-OPRD1 ag inactive, MOR-DOR inv ag-1 inactive, HTR5A inv ctr 34, HTR5A ag ctr inactive, MOR-DOR inv ag-2 inactive and HTR5A inv confrm inactive.
For COc1ccc(/C=C(/NC(=O)c2cccs2)C(=O)NCc2ccco2)cc1OC the results were OPRM1-OPRD1 ag inactive, MOR-DOR inv ag-1 inactive, HTR5A inv ctr 44, HTR5A ag ctr inactive, MOR-DOR inv ag-2 inactive and HTR5A inv confrm inactive.
COc1ccc(/C=C/C(=O)NC(=S)NNC(=O)c2cccs2)cc1 was read as OPRM1-OPRD1 ag inactive, MOR-DOR inv ag-1 inactive, HTR5A inv ctr 42, HTR5A ag ctr inactive, MOR-DOR inv ag-2 inactive and HTR5A inv confrm inactive.
For O=C(CSc1nnc(SCc2ccccc2)s1)N/N=C/c1ccc(Cl)cc1Cl the results were OPRM1-OPRD1 ag inactive, MOR-DOR inv ag-1 inactive, HTR5A inv ctr inactive and HTR5A ag ctr inactive.
`O=C(NNS(=O)(=O)c1ccc2ccccc2c1)NC1CCCCC1` gave OPRM1-OPRD1 ag inactive, MOR-DOR inv ag-1 inactive, HTR5A inv ctr inactive and HTR5A ag ctr inactive.
For O=C(Cc1ccccc1)NCc1ccncc1 the results were OPRM1-OPRD1 ag inactive, MOR-DOR inv ag-1 inactive, HTR5A inv ctr inactive and HTR5A ag ctr inactive.
For COc1ccc(Cl)cc1NC(=O)Nc1cnccn1 the results were OPRM1-OPRD1 ag inactive, MOR-DOR inv ag-1 inactive, HTR5A inv ctr 41, HTR5A ag ctr inactive, MOR-DOR inv ag-2 inactive and HTR5A inv confrm inactive.
For O=C(CCCn1nnc2ccccc2c1=O)N[C@H](C(=O)O)c1ccccc1 the results were OPRM1-OPRD1 ag inactive, MOR-DOR inv ag-1 inactive, HTR5A inv ctr inactive and HTR5A ag ctr inactive.
Screening OCC1(CCc2ccccc2)CCN(Cc2cc(Cl)ccc2O)CC1 returned OPRM1-OPRD1 ag inactive, MOR-DOR inv ag-1 inactive, HTR5A inv ctr inactive and HTR5A ag ctr inactive.
CC(C)CC1Nc2ncnc(N3CCN(c4ccccn4)CC3)c2N(Cc2ccc(Cl)cc2)C1=O (stereo not drawn) was read as OPRM1-OPRD1 ag inactive, MOR-DOR inv ag-1 inactive, HTR5A inv ctr 40.2, HTR5A ag ctr inactive, MOR-DOR inv ag-2 inactive and HTR5A inv confrm inactive.
`Fc1ccc(NC(=S)N2CCSC2c2cccs2)cc1` (stereo not drawn) gave OPRM1-OPRD1 ag inactive, MOR-DOR inv ag-1 inactive, HTR5A inv ctr inactive and HTR5A ag ctr inactive.
Cc1c(Cl)cccc1NC(=S)NN was read as OPRM1-OPRD1 ag inactive, MOR-DOR inv ag-1 inactive, HTR5A inv ctr inactive and HTR5A ag ctr inactive.
CCOc1ccc(NC(=S)NC(=O)c2c(Br)cnn2C)c([N+](=O)[O-])c1 was read as OPRM1-OPRD1 ag inactive, MOR-DOR inv ag-1 inactive, HTR5A inv ctr 36, HTR5A ag ctr inactive, MOR-DOR inv ag-2 inactive and HTR5A inv confrm inactive.
`CC(C)Cn1c(N)c(S(=O)(=O)c2cccs2)c2nc3ccccc3nc21` gave OPRM1-OPRD1 ag inactive, MOR-DOR inv ag-1 inactive, HTR5A inv ctr 38, HTR5A ag ctr inactive, MOR-DOR inv ag-2 inactive and HTR5A inv confrm inactive.

Assay outcomes from PubChem BioAssay.
